Columns and labels:
Test in all cases: log2 ratio of Biotin-Ahx-Ub-VS probe labelling (fragment/DMSO); higher = less target engagement (more negative = stronger competition), active = hit call of the paper (q ≤ 0.05, log2 ratio ≤ -1)
Conditions in all cases: compound concentration: 200 uM; treatment time: 3 h
USP42 = molecular target: T1, USP42 (UniProt Q9H9J4)
T1 sequence (whole entry): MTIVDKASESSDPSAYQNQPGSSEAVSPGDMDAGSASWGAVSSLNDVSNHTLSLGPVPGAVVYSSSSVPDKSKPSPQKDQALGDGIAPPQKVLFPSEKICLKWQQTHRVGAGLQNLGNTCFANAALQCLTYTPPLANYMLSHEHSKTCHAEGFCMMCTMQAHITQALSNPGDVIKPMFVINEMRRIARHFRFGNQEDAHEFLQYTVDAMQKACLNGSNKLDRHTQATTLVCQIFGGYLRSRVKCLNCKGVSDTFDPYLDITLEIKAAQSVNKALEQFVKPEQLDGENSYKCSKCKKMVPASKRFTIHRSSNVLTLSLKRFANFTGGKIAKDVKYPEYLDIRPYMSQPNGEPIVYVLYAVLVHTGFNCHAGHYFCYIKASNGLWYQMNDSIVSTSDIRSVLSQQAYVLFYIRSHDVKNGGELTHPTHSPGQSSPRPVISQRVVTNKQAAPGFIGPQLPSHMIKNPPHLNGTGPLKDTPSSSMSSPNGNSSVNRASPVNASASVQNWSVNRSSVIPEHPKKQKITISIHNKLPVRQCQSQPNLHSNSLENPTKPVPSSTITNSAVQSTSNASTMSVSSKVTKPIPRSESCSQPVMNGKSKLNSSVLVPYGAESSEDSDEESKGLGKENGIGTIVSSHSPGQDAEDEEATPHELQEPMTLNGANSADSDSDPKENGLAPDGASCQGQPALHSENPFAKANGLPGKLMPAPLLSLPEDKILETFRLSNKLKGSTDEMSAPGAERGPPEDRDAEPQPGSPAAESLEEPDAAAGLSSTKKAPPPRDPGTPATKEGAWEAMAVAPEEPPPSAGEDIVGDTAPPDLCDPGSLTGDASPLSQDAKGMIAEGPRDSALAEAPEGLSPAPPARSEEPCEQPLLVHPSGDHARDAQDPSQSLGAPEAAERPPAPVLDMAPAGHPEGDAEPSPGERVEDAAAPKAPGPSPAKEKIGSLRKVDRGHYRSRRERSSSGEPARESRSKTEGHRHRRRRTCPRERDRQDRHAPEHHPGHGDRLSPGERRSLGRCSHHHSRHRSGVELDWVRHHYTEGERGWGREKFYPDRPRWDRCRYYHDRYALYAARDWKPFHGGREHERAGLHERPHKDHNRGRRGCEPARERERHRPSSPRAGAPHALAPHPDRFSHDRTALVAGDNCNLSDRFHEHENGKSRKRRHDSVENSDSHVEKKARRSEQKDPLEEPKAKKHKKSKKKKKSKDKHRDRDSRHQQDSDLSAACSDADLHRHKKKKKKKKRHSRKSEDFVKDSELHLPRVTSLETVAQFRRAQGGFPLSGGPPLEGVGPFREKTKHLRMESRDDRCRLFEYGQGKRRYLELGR
In short: (§1)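 HEK293T lysate (495 µg per sample, in Tris/CHAPS/IGEPAL buffer with protease inhibitors) was treated in triplicate with fragment at 200 µM or with DMSO for 3 h. It was then treated with Biotin-Ahx-Ub-VS (0.5 µM final) for 1 h. Labelled DUBs were NeutrAvidin-enriched, digested with LysC and trypsin, and run by diaPASEF LC-MS/MS. Spectronaut label-free quantities were global-median-normalised. Values are average log2 ratios fragment/DMSO by unpaired t-test, using proteins with ≥2 unique peptides.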

USP46 = USP46 (UniProt P62068)
Chain of USP46 (P62068 whole entry): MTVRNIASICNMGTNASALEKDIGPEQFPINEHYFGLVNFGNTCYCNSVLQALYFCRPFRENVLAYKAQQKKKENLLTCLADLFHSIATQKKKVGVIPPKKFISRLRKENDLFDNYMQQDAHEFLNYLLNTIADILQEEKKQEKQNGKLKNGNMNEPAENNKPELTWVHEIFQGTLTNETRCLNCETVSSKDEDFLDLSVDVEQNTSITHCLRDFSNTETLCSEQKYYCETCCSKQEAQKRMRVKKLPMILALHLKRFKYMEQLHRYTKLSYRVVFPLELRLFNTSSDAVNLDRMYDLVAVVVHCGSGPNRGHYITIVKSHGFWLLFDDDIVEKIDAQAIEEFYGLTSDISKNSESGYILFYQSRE
In short: as §1

USP47 = molecular target: T2, USP47 (UniProt Q96K76)
T2 sequence (whole entry): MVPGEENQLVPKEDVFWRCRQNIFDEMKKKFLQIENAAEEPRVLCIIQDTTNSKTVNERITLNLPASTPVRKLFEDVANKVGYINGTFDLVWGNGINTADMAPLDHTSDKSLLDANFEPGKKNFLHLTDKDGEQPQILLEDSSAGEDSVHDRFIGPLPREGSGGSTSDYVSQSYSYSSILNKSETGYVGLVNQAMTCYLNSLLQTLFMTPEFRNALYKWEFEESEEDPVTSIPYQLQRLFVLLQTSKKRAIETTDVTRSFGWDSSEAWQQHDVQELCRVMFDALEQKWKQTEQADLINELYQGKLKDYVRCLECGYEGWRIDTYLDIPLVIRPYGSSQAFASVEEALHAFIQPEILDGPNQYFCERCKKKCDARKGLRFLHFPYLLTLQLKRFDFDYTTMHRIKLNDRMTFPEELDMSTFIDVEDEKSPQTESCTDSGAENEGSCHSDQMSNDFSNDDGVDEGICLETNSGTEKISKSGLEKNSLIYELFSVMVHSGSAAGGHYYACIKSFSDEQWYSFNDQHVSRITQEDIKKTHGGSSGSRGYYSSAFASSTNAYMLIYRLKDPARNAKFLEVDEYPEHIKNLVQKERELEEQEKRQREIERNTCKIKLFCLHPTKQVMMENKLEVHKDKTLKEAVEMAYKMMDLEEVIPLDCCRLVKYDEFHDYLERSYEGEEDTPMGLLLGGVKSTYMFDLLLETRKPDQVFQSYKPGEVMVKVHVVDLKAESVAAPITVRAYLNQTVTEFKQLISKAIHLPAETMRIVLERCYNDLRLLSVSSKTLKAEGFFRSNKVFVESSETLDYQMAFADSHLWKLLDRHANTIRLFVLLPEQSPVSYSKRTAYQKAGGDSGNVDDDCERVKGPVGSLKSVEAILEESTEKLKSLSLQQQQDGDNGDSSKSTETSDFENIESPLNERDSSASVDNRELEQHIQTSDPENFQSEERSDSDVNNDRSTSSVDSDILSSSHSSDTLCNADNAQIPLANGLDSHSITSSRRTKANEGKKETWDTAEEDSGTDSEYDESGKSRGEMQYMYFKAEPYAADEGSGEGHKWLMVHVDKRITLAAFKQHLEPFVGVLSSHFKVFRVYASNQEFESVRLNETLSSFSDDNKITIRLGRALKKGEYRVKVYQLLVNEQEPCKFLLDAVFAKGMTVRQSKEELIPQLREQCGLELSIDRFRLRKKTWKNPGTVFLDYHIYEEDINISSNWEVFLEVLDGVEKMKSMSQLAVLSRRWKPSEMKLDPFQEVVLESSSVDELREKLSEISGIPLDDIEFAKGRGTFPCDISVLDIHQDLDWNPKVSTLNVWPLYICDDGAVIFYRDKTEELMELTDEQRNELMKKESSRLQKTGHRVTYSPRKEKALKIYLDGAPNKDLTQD
In short: as §1

USP48 = molecular target: T3, USP48 (UniProt Q86UV5)
T3 sequence (whole entry): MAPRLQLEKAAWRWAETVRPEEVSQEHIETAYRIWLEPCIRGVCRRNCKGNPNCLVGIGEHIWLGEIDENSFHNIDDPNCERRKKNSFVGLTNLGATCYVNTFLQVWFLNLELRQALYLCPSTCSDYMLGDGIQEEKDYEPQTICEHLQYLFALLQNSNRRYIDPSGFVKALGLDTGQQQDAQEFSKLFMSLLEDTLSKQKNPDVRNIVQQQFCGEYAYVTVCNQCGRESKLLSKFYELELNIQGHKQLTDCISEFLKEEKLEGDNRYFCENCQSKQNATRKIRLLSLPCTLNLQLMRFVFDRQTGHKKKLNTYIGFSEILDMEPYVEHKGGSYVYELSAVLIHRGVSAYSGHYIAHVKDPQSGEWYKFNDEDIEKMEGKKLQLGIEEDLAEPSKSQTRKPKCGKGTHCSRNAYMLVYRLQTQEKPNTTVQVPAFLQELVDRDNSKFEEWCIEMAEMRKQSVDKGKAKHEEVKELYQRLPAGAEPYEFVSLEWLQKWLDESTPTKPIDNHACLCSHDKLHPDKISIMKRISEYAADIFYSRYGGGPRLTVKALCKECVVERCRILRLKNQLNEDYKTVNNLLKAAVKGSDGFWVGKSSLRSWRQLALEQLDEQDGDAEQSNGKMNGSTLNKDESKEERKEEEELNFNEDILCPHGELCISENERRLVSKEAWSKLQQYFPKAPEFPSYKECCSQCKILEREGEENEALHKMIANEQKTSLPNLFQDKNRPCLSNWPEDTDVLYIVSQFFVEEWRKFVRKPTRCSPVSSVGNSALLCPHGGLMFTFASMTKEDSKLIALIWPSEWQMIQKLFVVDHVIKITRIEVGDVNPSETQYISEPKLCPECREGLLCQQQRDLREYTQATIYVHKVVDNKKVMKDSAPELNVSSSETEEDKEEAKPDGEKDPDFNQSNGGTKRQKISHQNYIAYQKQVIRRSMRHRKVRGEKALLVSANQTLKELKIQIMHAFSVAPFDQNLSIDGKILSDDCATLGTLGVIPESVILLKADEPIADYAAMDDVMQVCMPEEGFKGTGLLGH
In short: as §1

USP5 = molecular target: T4, USP5 (UniProt P45974)
T4 sequence (whole entry): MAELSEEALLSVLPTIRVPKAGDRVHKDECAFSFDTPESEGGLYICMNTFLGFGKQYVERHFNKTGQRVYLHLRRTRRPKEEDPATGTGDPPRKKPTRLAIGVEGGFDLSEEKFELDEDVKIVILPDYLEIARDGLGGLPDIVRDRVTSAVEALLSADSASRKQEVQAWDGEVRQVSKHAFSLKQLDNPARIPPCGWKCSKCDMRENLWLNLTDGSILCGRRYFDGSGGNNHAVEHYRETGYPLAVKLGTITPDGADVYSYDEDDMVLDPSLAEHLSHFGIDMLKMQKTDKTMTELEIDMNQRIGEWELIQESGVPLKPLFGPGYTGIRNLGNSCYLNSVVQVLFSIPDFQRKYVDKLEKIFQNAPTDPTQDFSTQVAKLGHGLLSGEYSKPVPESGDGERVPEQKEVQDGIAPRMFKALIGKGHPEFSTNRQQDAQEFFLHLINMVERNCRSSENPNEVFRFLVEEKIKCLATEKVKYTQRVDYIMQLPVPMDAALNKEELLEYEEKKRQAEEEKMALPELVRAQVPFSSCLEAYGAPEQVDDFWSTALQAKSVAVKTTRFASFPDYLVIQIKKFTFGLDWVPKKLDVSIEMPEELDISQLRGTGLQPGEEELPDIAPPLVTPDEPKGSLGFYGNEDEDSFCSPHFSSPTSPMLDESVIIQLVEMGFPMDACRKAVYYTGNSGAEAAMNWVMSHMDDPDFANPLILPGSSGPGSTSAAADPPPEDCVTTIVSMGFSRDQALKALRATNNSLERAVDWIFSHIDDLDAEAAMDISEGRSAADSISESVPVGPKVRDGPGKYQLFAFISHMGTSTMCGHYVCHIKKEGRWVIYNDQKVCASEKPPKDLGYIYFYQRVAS
In short: as §1

USP54 = USP54 (UniProt Q70EL1)
Chain of USP54 (Q70EL1 whole entry): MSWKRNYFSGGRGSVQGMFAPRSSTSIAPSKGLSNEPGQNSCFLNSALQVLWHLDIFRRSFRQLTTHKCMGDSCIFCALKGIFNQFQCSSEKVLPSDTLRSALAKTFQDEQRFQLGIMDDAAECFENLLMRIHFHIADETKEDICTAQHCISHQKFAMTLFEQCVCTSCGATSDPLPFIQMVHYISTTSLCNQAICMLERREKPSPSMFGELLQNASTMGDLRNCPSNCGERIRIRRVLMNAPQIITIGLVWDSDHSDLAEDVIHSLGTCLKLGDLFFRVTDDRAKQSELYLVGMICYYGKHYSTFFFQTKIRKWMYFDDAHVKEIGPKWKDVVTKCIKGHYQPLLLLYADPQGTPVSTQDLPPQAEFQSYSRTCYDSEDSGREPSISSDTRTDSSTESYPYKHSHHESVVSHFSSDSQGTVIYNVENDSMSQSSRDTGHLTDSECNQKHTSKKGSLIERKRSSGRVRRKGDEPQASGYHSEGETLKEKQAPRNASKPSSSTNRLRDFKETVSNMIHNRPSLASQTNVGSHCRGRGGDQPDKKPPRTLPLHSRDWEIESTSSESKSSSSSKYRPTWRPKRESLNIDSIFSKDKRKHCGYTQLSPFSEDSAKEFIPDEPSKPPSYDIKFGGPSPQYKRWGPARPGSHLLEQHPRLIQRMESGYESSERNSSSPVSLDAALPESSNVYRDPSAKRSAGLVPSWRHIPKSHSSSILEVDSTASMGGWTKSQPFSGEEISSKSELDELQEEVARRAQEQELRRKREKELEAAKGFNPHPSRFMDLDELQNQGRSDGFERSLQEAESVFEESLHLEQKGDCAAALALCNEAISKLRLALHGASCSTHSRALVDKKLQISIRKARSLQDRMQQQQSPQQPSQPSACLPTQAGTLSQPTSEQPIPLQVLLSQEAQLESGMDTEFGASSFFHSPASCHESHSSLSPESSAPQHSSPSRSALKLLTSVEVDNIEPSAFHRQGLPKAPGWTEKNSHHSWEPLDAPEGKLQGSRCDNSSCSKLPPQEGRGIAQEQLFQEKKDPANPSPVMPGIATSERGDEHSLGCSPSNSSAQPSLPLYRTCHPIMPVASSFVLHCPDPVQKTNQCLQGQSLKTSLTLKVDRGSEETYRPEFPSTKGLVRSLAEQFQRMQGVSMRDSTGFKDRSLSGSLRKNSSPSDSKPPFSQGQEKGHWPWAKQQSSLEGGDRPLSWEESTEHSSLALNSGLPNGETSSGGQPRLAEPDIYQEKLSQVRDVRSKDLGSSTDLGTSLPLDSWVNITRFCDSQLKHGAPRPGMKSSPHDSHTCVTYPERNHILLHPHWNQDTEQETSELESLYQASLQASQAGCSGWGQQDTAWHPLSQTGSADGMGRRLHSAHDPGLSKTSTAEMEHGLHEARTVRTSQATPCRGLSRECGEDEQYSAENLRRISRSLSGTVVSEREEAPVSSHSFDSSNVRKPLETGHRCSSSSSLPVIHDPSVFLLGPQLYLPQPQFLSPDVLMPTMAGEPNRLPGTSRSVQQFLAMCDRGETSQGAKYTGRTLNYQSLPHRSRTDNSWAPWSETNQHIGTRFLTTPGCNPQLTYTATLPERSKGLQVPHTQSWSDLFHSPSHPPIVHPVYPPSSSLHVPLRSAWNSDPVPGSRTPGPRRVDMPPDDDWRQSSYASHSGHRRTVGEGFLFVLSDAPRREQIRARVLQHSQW
In short: as §1

USP7 = USP7 (UniProt Q93009)
Chain of USP7 (Q93009 whole entry, looked up): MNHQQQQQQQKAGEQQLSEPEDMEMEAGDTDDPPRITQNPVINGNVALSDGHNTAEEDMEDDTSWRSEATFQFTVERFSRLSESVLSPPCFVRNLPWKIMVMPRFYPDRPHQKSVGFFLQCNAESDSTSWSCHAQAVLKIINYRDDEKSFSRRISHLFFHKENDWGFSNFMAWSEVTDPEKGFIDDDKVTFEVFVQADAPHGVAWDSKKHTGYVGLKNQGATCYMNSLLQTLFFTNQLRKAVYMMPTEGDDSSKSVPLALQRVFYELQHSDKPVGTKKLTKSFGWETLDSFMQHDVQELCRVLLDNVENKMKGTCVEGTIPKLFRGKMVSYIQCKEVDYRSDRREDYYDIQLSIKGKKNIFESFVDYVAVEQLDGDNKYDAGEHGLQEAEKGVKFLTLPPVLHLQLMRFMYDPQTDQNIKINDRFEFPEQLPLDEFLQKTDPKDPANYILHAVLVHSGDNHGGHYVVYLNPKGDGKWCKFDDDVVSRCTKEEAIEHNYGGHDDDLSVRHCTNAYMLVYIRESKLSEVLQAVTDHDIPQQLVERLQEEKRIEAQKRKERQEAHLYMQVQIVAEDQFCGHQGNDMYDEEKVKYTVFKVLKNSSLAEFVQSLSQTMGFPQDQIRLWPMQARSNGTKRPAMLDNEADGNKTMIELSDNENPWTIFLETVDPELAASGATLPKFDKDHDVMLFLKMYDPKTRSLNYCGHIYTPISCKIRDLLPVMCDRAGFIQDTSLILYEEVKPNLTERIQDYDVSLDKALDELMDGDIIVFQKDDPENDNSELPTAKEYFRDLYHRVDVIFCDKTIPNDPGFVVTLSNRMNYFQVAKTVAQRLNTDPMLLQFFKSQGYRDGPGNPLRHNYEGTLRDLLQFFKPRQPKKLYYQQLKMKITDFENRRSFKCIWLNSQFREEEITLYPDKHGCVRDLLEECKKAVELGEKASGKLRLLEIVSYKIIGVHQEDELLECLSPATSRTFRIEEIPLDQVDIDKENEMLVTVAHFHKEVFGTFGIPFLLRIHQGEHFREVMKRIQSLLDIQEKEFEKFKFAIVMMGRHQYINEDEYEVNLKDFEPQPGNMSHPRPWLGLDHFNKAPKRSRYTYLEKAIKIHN
In short: as §1

USP8 = molecular target: T5, USP8 (UniProt P40818)
T5 sequence (whole entry): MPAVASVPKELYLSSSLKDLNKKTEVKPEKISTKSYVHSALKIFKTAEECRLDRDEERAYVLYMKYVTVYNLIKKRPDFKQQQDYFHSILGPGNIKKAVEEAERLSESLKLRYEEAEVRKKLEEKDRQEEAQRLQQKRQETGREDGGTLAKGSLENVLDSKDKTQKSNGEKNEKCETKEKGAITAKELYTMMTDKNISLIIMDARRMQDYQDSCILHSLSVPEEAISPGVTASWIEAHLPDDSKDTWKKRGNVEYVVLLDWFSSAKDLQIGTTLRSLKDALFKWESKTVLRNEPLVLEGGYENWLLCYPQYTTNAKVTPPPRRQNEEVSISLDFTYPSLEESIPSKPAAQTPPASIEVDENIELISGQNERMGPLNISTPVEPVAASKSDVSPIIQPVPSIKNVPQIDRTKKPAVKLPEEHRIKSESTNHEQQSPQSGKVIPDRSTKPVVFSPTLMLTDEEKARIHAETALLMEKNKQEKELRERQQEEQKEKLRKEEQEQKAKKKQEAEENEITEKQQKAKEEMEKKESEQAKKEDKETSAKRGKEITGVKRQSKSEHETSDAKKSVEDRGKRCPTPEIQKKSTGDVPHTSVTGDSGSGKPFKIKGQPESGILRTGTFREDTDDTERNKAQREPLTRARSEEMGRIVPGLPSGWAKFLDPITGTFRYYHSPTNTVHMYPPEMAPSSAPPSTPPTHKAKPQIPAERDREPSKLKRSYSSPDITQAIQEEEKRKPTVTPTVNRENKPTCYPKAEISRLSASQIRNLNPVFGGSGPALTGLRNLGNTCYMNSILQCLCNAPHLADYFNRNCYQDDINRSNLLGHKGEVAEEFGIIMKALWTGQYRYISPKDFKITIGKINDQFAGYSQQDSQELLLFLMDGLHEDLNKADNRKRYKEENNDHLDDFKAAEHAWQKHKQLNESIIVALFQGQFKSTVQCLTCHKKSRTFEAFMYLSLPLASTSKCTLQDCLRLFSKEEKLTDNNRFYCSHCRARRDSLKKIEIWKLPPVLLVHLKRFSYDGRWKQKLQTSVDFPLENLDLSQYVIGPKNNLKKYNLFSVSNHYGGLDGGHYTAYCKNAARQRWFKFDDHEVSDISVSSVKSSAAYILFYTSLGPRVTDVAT
In short: as §1

Measured: log2 ratio of Biotin-Ahx-Ub-VS probe labelling

O=C(CCl)Nc1ccccc1C(F)(F)F
inactive: USP42 0.398 | USP46 0.0498 | USP47 -0.374 | USP48 -0.257 | USP5 -0.323 | USP54 0.637 | USP7 -0.404 | USP8 -0.029

Source: the supplement of paper PMC11732987, “Enantioselective OTUD7B fragment discovery through chemoproteomics screening and high-throughput optimisation” (Communications Chemistry, 2025)
